Results taken from the supplement of paper PMC12819154, “High-throughput peptide-centric local stability assay extends protein–ligand identification to membrane proteins, tissues and bacteria” (Nature Structural & Molecular Biology, 2025).

Compound: Nc1ncnc2c1ncn2[C@@H]1O[C@H](COP(=O)(O)OP(=O)(O)OP(=O)(O)O)[C@@H](O)[C@H]1O [adenosine 5'-triphosphate]
Experiment: log2 fold change of tryptic peptide abundance, ligand vs vehicle (limited proteolysis) (log2 ratio); higher = more trypsin-susceptible (destabilized)
Conditions: ligand concentration: 5 mM; sample: E. coli desalted lysate; replicate design: treated before aliquoting
Procedure: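 HT-PELSA: desalted E. coli K-12 BW25113 lysate (with 12 mM MgCl2) incubated with 5 mM ATP (pH 7) or water for 30 min at 25 C, then a 4 min trypsin pulse at 22 C. Peptides were quantified by DIA-MS (4 replicates). Value is the peptide log2 fold change (treated/control); negative = stabilized. Scale: negative = ligand-stabilized region.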
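Note: lysate desalted by size exclusion to strip endogenous ATP, peptide intensities built from DIA-NN precursor signals, and peptides missing any value discarded before comparison.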

Sequence of UniProt P37903 (P37903 whole entry): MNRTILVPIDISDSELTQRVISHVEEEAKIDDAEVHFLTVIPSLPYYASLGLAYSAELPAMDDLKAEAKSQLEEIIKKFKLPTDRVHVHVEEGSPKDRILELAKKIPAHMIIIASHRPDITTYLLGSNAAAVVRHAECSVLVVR
Sequence of UniProt P39285 (P39285 whole entry): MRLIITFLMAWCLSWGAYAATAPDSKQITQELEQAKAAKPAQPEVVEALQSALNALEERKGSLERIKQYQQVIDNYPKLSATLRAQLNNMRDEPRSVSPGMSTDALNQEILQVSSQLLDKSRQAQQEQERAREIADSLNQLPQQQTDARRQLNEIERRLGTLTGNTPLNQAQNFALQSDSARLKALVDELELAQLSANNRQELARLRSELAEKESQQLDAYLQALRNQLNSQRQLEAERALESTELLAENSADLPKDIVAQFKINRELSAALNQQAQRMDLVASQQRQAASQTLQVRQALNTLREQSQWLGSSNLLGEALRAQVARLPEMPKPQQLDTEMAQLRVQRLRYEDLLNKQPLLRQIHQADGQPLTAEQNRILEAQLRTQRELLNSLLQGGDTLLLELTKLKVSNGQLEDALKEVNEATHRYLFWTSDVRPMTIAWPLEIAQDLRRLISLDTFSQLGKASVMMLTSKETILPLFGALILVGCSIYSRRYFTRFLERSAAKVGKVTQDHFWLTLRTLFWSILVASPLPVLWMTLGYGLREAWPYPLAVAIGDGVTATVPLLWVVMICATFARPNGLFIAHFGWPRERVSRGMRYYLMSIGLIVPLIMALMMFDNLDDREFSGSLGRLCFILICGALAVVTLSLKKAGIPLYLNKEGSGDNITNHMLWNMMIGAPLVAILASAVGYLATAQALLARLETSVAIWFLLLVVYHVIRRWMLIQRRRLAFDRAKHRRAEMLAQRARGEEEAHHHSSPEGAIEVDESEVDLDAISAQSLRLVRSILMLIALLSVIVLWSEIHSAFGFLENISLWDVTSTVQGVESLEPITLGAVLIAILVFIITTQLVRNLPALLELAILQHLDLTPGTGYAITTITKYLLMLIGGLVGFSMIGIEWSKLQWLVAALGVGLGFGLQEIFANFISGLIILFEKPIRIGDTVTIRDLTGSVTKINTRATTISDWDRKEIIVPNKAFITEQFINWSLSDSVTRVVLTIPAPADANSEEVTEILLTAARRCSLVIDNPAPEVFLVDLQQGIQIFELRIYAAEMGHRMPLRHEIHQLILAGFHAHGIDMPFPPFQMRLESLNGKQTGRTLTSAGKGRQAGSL
Sequence of UniProt P04993 (P04993 whole entry): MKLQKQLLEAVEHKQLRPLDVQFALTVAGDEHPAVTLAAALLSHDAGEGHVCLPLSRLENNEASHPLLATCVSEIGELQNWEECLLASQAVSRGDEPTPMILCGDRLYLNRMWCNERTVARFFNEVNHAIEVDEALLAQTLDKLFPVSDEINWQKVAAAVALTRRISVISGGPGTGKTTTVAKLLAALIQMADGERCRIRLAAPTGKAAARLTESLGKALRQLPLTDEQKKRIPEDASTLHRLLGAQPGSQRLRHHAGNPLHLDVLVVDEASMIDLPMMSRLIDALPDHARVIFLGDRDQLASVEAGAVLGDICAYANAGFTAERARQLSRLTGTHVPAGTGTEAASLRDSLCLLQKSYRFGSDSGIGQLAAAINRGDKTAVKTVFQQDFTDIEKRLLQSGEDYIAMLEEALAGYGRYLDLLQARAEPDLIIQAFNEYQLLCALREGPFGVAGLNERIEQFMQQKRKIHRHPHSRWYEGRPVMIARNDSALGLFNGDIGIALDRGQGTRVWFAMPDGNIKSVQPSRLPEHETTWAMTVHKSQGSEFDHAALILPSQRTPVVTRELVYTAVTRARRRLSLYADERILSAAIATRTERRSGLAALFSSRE
Sequence of UniProt P39161 (P39161 whole entry): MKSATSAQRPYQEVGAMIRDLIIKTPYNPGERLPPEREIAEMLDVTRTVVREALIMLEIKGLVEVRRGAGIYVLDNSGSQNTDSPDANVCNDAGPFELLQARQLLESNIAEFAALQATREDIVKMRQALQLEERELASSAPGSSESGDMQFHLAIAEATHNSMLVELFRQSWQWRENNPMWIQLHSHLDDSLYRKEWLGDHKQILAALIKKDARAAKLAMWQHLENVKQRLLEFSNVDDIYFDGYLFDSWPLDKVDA
Sequence of UniProt P37908 (P37908 whole entry): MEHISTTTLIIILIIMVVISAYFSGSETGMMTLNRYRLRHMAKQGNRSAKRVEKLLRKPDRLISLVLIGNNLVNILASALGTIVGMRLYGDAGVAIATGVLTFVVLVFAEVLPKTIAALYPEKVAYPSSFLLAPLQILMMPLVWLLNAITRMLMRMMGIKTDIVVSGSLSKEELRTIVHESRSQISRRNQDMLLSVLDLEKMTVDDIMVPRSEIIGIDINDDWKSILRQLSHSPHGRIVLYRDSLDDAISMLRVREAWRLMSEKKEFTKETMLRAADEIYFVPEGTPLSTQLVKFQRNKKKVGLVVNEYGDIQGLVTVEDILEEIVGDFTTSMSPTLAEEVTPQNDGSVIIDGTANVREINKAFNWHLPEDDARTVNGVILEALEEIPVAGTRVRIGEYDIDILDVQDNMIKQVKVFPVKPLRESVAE
Sequence of UniProt P03018 (P03018 whole entry): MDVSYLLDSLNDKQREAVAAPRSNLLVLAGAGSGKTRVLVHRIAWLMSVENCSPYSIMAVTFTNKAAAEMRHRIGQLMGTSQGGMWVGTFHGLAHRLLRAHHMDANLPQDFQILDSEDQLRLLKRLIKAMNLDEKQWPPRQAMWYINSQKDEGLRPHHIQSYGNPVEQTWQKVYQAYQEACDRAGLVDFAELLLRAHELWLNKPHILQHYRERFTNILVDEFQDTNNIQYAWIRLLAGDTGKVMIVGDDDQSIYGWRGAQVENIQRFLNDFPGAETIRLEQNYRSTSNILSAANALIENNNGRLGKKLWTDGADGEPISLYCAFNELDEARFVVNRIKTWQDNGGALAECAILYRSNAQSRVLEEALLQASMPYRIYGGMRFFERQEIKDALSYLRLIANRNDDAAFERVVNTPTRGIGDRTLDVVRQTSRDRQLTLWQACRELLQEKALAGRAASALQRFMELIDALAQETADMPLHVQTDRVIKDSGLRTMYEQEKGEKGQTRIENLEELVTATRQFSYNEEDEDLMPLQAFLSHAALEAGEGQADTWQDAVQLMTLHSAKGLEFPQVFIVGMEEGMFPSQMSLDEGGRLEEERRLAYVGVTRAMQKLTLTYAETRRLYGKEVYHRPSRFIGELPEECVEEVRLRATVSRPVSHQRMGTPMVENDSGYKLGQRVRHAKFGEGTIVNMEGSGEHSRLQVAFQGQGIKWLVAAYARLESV
Sequence of UniProt P76010 (P76010 whole entry): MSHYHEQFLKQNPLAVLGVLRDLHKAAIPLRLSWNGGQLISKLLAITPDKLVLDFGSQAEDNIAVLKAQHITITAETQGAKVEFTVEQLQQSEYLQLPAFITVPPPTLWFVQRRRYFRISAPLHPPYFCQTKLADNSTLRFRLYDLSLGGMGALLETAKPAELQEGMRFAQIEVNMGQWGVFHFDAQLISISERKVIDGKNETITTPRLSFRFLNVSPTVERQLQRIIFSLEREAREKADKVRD
Sequence of UniProt P21151 (P21151 whole entry): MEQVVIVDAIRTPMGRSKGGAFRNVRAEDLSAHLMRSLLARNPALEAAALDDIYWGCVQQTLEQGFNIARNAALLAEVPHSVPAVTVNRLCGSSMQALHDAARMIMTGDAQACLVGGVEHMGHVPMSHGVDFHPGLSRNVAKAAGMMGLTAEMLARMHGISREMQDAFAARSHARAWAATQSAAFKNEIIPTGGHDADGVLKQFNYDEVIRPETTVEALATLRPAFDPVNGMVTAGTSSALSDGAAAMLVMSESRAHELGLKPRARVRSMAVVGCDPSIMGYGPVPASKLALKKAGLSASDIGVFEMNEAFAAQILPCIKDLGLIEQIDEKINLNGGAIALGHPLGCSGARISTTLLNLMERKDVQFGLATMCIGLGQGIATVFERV
Sequence of UniProt P0AAC4 (P0AAC4 whole entry): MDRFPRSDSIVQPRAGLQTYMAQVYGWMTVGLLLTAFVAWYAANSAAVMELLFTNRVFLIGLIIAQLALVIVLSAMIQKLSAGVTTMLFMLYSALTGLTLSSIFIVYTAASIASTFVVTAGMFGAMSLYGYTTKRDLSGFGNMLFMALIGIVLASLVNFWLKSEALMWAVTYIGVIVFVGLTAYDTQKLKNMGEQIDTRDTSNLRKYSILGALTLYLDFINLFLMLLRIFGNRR
Sequence of UniProt P75958 (P75958 whole entry): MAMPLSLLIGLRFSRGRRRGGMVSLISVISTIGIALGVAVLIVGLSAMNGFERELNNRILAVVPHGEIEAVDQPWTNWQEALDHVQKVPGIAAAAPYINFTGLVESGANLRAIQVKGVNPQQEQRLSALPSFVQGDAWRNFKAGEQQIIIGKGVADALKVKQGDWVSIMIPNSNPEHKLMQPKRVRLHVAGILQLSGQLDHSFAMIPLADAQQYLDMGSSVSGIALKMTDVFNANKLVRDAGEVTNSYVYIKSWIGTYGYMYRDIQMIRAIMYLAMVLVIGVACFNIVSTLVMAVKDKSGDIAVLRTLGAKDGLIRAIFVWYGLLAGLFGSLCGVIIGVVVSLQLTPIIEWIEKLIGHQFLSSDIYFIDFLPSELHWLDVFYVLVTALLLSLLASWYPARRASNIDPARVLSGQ
Sequence of UniProt P75874 (P75874 whole entry): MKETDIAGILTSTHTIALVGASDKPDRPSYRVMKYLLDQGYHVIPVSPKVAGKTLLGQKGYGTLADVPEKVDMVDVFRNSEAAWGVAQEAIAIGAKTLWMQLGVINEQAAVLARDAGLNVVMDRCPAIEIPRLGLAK
Sequence of UniProt P07014 (P07014 whole entry): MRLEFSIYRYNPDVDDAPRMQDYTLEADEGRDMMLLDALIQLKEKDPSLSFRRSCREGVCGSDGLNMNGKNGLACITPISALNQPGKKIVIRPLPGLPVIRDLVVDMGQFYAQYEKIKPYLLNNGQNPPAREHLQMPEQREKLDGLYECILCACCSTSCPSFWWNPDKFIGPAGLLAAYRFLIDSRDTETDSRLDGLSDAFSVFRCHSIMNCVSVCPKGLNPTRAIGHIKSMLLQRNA

| Target | log2 fold change |
| --- | --- |
| UniProt P08194 (peptide sequence: AEQELTAK, peptide start residue: 235) | -0.739 |
| UniProt P21151 (peptide sequence: ISTTLLNLMERK, peptide start residue: 352) | 0.834 |
| UniProt P33594 (peptide sequence: VLQNAVLPAFPVRR, peptide start residue: 249) | 0.401 |
| UniProt P37177 (peptide sequence: VANIYDSLHPAMLR, peptide start residue: 636) | 0.572 |
| UniProt P21170 (peptide sequence: TLLTQFR, peptide start residue: 619) | 0.611 |
| UniProt P24200 (peptide sequence: TLSQPEGSR, peptide start residue: 169) | -0.499 |
| UniProt P39285 (peptide sequence: IYAAEMGHR, peptide start residue: 1044) | 0.638 |
| UniProt P39161 (peptide sequence: QILAALIK, peptide start residue: 203) | 0.746 |
| UniProt P25666 (peptide sequence: MHLFTIKK, peptide start residue: 171) | -0.804 |
| UniProt P0AAC4 (peptide sequence: SDSIVQPR, peptide start residue: 7) | -0.368 |
| UniProt P33029 (peptide sequence: AHQALLTDR, peptide start residue: 38) | -0.503 |
| UniProt P37595 (peptide sequence: AQMSLQQELR, peptide start residue: 18) | 0.693 |
| UniProt P0A9U1 (peptide sequence: LIASGTPDDLK, peptide start residue: 537) | -0.834 |
| UniProt P07014 (peptide sequence: IVIRPLPGLPVIR, peptide start residue: 89) | 0.248 |
| UniProt P75958 (peptide sequence: GVADALK, peptide start residue: 153) | -0.59 |
| UniProt P33570 (peptide sequence: AGKEEAHGAPLGEEEVALAR, peptide start residue: 254) | -0.289 |

| Target | log2 fold change |
| --- | --- |
| UniProt P00579 (peptide sequence: EPTPEELAER, peptide start residue: 477) | 0.829 |
| UniProt P0CF91 (peptide sequence: SLLHLDALR, peptide start residue: 320) | 0.694 |
| UniProt P37691 (peptide sequence: MTSNLFGMQK, peptide start residue: 128) | 0.503 |
| UniProt P55734 (peptide sequence: LRHEQIIFHCQAGKR, peptide start residue: 55) | 0.948 |
| UniProt P76134 (peptide sequence: TMNSVQLTAQK, peptide start residue: 298) | -0.467 |
| UniProt P31060 (peptide sequence: ALAGELPLLKGER, peptide start residue: 48) | -1.32 |
| UniProt P25553 (peptide sequence: VAFGGKAVEGK, peptide start residue: 351) | 1.48 |
| UniProt P37908 (peptide sequence: RNQDMLLSVLDLEK, peptide start residue: 188) | -2.2 |
| UniProt P04993 (peptide sequence: YLDLLQAR, peptide start residue: 418) | -1.02 |
| UniProt P77293 (peptide sequence: GILSWVGGK, peptide start residue: 179) | -0.543 |
| UniProt P0AF96 (peptide sequence: AHVTAETPK, peptide start residue: 26) | -0.321 |
| UniProt P76010 (peptide sequence: FLNVSPTVER, peptide start residue: 213) | -1.34 |
| UniProt P03018 (peptide sequence: AHHMDANLPQDFQILDSEDQLR, peptide start residue: 100) | -2.2 |
| UniProt P37903 (peptide sequence: VHVHVEEGSPKDR, peptide start residue: 86) | -1.8 |
| UniProt P75874 (peptide sequence: YLLDQGYHVIPVSPK, peptide start residue: 35) | 0.437 |
